The whole screen tested about 370,000 compounds, of which about 4,800 (1.3%) were called active. The sample holds actives, similar compounds and a random draw of the others, so the mix is not that of the screen. Values without a mark were called inactive.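 The calls were made as follows: active = inhibition above about 21% made by adding two undisclosed values (limit read from the data); inactive = the rest.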
What follows are molecules tested against Protein arginine N-methyltransferase 1 (Homo sapiens) (UniProt Q99873) (assay: PRMT1 methyltransferase inhibitors, primary screen, biochemical, fluorescence polarization (AID 652257)). Details: recombinant PRMT1, activity-based probe fluorescence polarization; at 2.79 µM; stronger effect = higher value.
Sequence of Protein arginine N-methyltransferase 1 (Homo sapiens) (Q99873 whole entry, looked up): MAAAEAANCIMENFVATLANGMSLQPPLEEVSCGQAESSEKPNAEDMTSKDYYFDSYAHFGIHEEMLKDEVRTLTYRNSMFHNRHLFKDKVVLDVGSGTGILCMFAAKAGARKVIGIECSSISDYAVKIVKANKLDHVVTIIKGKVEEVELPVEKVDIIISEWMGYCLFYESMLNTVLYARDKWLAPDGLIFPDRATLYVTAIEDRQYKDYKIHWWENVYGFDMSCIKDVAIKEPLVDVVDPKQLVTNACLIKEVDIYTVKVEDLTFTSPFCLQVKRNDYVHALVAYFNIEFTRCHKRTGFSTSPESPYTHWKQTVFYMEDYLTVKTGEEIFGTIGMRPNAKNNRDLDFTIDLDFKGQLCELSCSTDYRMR

Compared with `CCC(NC(=O)C1C2C=CC3(CN(Cc4ccccc4)C(=O)C13)O2)c1ccccc1` (stereo not given), `COc1ccc(C(=O)NN2C(=O)C3C(c4ccccc4)C=CC(c4ccccc4)C3C2=O)cc1` (stereo not given) is lower in inhibition: 2.19% for the first, -3.24% for the second.

Compared with `CCOC(=O)[C@@]12CCC3=C1N(CCC3)C(=O)[C@H](CC(=O)N1CCN(C(=O)c3ccco3)CC1)C2`, `COC(=O)[C@]12C[C@H](CC(=O)NCc3ccccc3)C(=O)N(CCC3=CCCCC3)C1=C[C@H](C(C)C)O[C@@H]2C1CC1` is higher in inhibition: -2.33% for the first, -0.96% for the second.

First: CC1=CC(C)(C)NC(=S)N1c1ccccc1
Second: Cc1cc(-c2n[nH]c(=S)n2-c2ccc(C)c(C)c2)no1
The inhibition of the first is lower: 3.18% for the first, 4.04% for the second.

Compared with `Cc1ccc(-c2nnc(SCC(=O)Nc3ccc(Oc4ccccc4)cc3)n2Cc2ccco2)cc1`, `O=C(CSc1nnc(COc2ccccc2)n1Cc1ccco1)c1ccc2ccccc2c1` is higher in inhibition: 4.18% for the first, 4.78% for the second.

Compared with `CC1CC1C(=O)OCC(=O)Nc1cccc(F)c1` (stereo not given), `COc1ccc([N+](=O)[O-])cc1NC(=O)COC(=O)/C=C/c1ccco1` is higher in inhibition: 2.32% for the first, 5.77% for the second.

Going from `Cc1ccccc1CN1CCCCC(NC(=O)Nc2ccccc2F)C1=O` (stereo not given) to `O=C(c1ccccc1)c1ccc(-c2ccccc2C(=O)NC2CCCCN(Cc3ccc(Cl)cc3)C2=O)cc1` (stereo not given), the inhibition falls from -0.07% to -3.72%.

First: C#CCNC(=O)C[C@H]1C[C@@]2(C(=O)OC)C(=C[C@H](C(C)C)O[C@@H]2C2CC2)N(Cc2ccco2)C1=O
Second: COC(=O)[C@]12C[C@H](CC(=O)NCCCN3CCCC3=O)C(=O)N(CCc3ccc(OC)c(OC)c3)C1=C[C@H](COCc1ccccc1)O[C@@H]2C
The inhibition of the first is lower: -1.6% for the first, -1.4% for the second.

Going from `C=CCn1c(=NC(=O)c2cccs2)sc2cc(NC(C)=O)ccc21` to `COC(=O)C[C@@H]1CC[C@@H]2[C@H](COc3ccc(NC(=O)c4cccc(F)c4)cc3C(=O)N2C)O1`, the inhibition falls from 4.42% to -3.84%.

Compared with `COc1cc2c(cc1OC)C(Cc1cc(OC)c(OC)cc1[N+](=O)[O-])=NCC2`, `COc1ccc(Cl)cc1NS(=O)(=O)c1cccc(C(=O)NC2CCC(O)CC2)c1` (stereo not given) is lower in inhibition: 8.89% for the first, -6.68% for the second.

Going from `C=C(C)C#CC(Cc1ccccc1)NCC1CC1` (stereo not given) to `CCCC[C@H]1C2CC(OC(=O)NCc3ccccc3)C(C2)[C@H]2CCCCN21` (stereo not given in full), the inhibition falls from 7.99% to 1.74%.

First: O=C(CSc1nnc(-c2cccs2)n1Cc1ccco1)c1ccc2c(c1)OCO2
Second: CC1CCN(C(=O)CSc2nnc(-c3ccco3)n2N)CC1
The inhibition of the first is higher: 1.9% for the first, -3.61% for the second.

Compared with `COc1ccc(OCc2n[nH]c(=S)n2N)cc1`, `COc1ccc(C(C#N)Nc2ccccc2C)cc1` (stereo not given) is lower in inhibition: 4.04% for the first, 1.86% for the second.

Compared with `CC(C)(C)OC(=O)NCc1cc(F)ccc1/C=C/S(=O)(=O)NCCc1ccccc1`, `COC(=O)C1CN(CCc2ccccc2)CCS(=O)(=O)N1Cc1cccc(Cl)c1` (stereo not given) is higher in inhibition: -0.49% for the first, 4.71% for the second.

Compared with `O=C(/C=C/c1ccc([N+](=O)[O-])o1)NNC(=O)c1ccc(F)cc1`, `COc1ccc(Cl)cc1C(=O)NNC(=S)NC(=O)/C=C/c1ccco1` is lower in inhibition: 5.67% for the first, -3.9% for the second.

Compared with `Cc1cc(NC(=O)COC(=O)/C=C/c2ccc(C)o2)no1`, `COc1ccc(-n2c(SCC(=O)Nc3ccc(C)c(Cl)c3)nc3ccccc3c2=O)cc1` is lower in inhibition: 5.65% for the first, 0.06% for the second.

First: COc1ccc(/C=C2/S/C(=N/N=C3\CC4CCC3(C)C4(C)C)NC2=O)cc1 (stereo not given)
Second: COc1ccc2c(c1)N(C)/C(=C1/SC(=S)N(NC(C)=O)C1=O)S2
The inhibition of the first is higher: -3.61% for the first, -3.82% for the second.

Going from `CCN1/C(=C\c2ccc3ccccc3[n+]2CC)Sc2cc(C)ccc21` to `CC(c1ccc(N)cc1)c1cn(C)c2ccccc12` (stereo not given), the inhibition rises from -5.01% to -3.45%.

Going from `C=CCN1[C@H](CC(C)C)COc2cccc(N3CCCC3)c2S1(=O)=O` to `CCCCN1CC(CO)Oc2cccc(F)c2S1(=O)=O` (stereo not given), the inhibition falls from 11.6% to -3.97%.

Going from `O=C(CN1CCN(c2cccc(Cl)c2)CC1)Nc1ccc(S(=O)(=O)N2CCOCC2)cc1` to `CC(=O)c1ccc(N2CCN(CC(=O)Nc3ccccc3N3CCOCC3)CC2)cc1`, the inhibition falls from 1.21% to -1.3%.

Compared with `O=C(CSc1nncs1)NC1CCCc2ccccc21` (stereo not given), `O=C(CCC(=O)N1CCN(S(=O)(=O)c2ccccc2)CC1)NC1CCCc2ccccc21` (stereo not given) is lower in inhibition: 2.99% for the first, 2.87% for the second.

First: Cc1cc(C)c(NC(=O)CN2CCOCCOCCOCCOCC2)c(C)c1
Second: Cc1ccc(C(NC(=O)N2CCCC2)C(Cl)(Cl)Cl)cc1F (stereo not given)
The inhibition of the first is lower: -1.78% for the first, -0.94% for the second.

Going from `COC(=O)C1CN(Cc2ccc(F)cc2)CCS(=O)(=O)N1Cc1ccc(Cl)cc1` (stereo not given) to `CC(=O)Nc1ccc(OC[C@@H](O)CN2CCC(C(O)(c3ccccc3)c3ccccc3)CC2)cc1`, the inhibition falls from 0.79% to -3.02%.

With `O=C(COC(=O)c1ccccc1SCC(=O)N1CCCC1)Nc1ccccc1OC(F)F` the inhibition was 2.04%.

In the case of `O=S(=O)(O)c1cc2onnc2c2ccccc12`, the inhibition was 40.6% (active).
In the case of `CCS(=O)(=O)c1cc([N+](=O)[O-])c(Sc2ccccc2N)s1`, the inhibition was 66.1% (active).
With `Cc1sc2nc(SCC(=O)c3ccc(O)c(O)c3)n(Cc3ccco3)c(=O)c2c1C` the inhibition was 25.1% (active).
For `COc1ccccc1-n1c(-c2cc(-c3ccco3)[nH]n2)n[nH]c1=S`, the inhibition was 35.1% (active).
In the case of `Cc1ccc(/C=C/C(=O)Nc2ccc([N+](=O)[O-])c(NC(=O)/C=C/c3ccc(C)o3)c2)o1`, the inhibition was 41.1% (active).
In the case of `CC(=O)N1C(=O)/C(=C2\SC(=S)N(NC(=O)c3ccc(O)cc3)C2=O)c2ccccc21`, the inhibition was 37.7% (active).
`CCN1/C(=C/C(=S)Nc2ccccc2)Sc2ccccc21` was tested, and the inhibition was 64.6% (active).
With `O=C(CN1CCN(c2ccc(O)cc2)CC1)NC1CCCc2ccccc21` (stereo not given) the inhibition was 26.1% (active).
With `O=C(CN1CCN(c2ccc(O)cc2)CC1)Nc1ccc(-c2ccccc2)cc1` the inhibition was 21.2% (active).
For `COc1ccc(N2C(=O)/C(=C\c3ccco3)N=C2SCC(N)=O)cc1Cl`, the inhibition was 25.5% (active).

— PubChem BioAssay AID652257 (The Scripps Research Institute Molecular Screening Center, 2013)
